Laboratory results reported in PubChem BioAssay.
Active and inactive are the calls of the source.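 Rule for the calls, unless noted: active = fluorescence slope higher than the sample average by over 3 SD (cut at about -0.22 in these data, passing the limit was not always enough); inactive = the rest.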

Columns and labels:
[1] = inhibitors of TNFa-induced NFkB p65 translocation, primary screen, imaging, HUVEC, MLSMR starter and 10KST1 sets (AID 438;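 active = inhibition above 20% together with a positive visual image hit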;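 note: compound added about 3h40 before a 20 min TNFalpha stimulation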;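 for inhibition: signal is the nuclear over cytoplasmic p65 intensity ratio per well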); details: HUVEC TNFa-induced p65 nuclear translocation; cell count: measured here: nuclei count (cytotoxicity indicator), at 2.08 µM; inhibition: at 2 µM, stronger effect = higher value, 0% TNFa-plus-vehicle, 100% no-TNFa wells
[2] = reduction of polyQ htt aggregates in cells – imaging, exon1htt(103Q)mCFP cells, high-content imaging, primary screen (AID 483;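 active = visual image review flags a hit and inhibition of aggregation exceeds 20%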;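 note: compound exposure lasted 3 days before fixation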;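 for nuclei count: percent of the per-plate median nuclei count of sample wells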); details: exon1htt(103Q)mCFP cell line, aggregate imaging, at 2 µM; inhibition of aggregation: stronger effect = higher value; nuclei count: measured here: cell count, toxicity
[3] = endothelial E-selectin expression blockers – imaging, HUVEC, immunofluorescence, MLSMR starter and 10KST1 sets, primary screen (AID 487;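 active = visually confirmed hit in the image check and inhibition above 20%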;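 for inhibition: signal is fraction of cell area covered by stained E-selectin grains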;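 for nuclei count: 100% = median nuclei count of all wells on the same plate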); details: HUVEC TNFalpha-induced E-selectin immunofluorescence imaging, at 2 µM; inhibition: stronger effect = higher value; nuclei count: measured here: cell number, toxicity
[4] = biological target: Voltage-gated potassium channel subunit beta-2 (Rattus norvegicus) (UniProt P62483); assay: inhibitors of rat Kvbeta2 reductase activity – biochemical, NADPH fluorescence, primary screen (AID 622); details: recombinant KvBeta, 4-cyanobenzaldehyde reduction, at 10 µM, stronger effect = higher value;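 note: slope of raw intensity against log time taken from 70 to 1610 s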
Voltage-gated potassium channel subunit beta-2 (Rattus norvegicus), sequence (P62483 whole entry, looked up): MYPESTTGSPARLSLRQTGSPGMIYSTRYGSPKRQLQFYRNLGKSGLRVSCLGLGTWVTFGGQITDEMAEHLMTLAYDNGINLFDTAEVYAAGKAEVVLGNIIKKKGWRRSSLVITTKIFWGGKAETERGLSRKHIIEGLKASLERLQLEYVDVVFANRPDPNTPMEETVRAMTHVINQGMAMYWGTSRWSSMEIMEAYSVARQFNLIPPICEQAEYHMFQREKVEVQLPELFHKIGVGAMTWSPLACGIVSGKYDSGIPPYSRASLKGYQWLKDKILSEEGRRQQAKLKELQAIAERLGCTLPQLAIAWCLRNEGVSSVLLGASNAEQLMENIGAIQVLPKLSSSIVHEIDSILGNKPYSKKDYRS

[5] = biological target: Voltage-gated potassium channel subunit beta-2 (Rattus norvegicus) (UniProt P62483); assay: enhancers of rat Kvbeta2 NADPH turnover – biochemical, NADPH fluorescence, primary screen (AID 623;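 active = NADPH fluorescence slope more negative than the mean of all samples by about 3 SD, 99.7% confidence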;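 note: fluorescence intensity change per second fitted from 20 to 320 s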); details: Recombinant KvBeta, NADPH fluorescence decrease slope, 10 min; at 10 µM; stronger effect = lower value
[6] = biological target: Alpha-2C adrenergic receptor (Homo sapiens) (UniProt P18825); assay: compounds altering alpha2C-coupled GIRK flux – cell-based, HEK293 alpha2C/GIRK1/2, thallium flux, primary screen (AID 624;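 active = fluorescence slope after compound addition differing from the mean of all screened samples at 99.7% confidence, in either direction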;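 note: slope of fluorescence ratio to pre-addition baseline per second over 15 to 24 s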); details: thallium flux BTC fluorescence, at 10 µM, actives lie on both sides
Alpha-2C adrenergic receptor (Homo sapiens), sequence (P18825 whole entry, looked up): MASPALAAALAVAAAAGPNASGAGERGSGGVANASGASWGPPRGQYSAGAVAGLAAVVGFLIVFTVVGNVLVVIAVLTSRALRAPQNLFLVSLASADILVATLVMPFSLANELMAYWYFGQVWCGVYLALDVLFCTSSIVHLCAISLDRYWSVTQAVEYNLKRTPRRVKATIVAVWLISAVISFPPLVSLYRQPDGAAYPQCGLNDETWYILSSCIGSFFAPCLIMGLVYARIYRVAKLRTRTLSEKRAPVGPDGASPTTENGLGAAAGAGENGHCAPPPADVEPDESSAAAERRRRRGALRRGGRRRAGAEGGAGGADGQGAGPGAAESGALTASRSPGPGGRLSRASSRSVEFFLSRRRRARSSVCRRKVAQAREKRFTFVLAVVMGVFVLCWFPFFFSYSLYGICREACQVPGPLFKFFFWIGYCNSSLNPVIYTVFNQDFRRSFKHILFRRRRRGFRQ

[7] = blockers of RIG-like receptor reporter activation – cell-based, Sendai virus stimulus, luciferase, 10K MLSCN set, TLR/RLR signaling modifier project, primary screen (AID 602276;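 active = inhibition at or above 50% at 10 µM; inactive = inhibition below 50%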;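 note: firefly luciferase from ISG56 promoter only with Renilla not read in this screen; 0% = Sendai virus plus DMSO and 100% = medium plus DMSO without virus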); details: HEK293 RL24 IRF3 luciferase reporter, at 10 µM, stronger effect = higher value
[8] = TLR3 IRF3 reporter activation blockers – cell-based, poly I:C stimulus, luciferase, 10K MLSCN set, primary screen (AID 602277;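 active = inhibition of the reporter signal at or above 50%; inactive = inhibition below 50%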); details: HEK293-TLR3 RL24 IRF3 luciferase reporter, at 10 µM, stronger effect = higher value

| Compound | cell count [1] | inhibition [1] | inhibition of aggregation [2] | nuclei count [2] | inhibition [3] | nuclei count [3] | fluorescence slope [4] | NADPH fluorescence slope [5] | slope [6] | inhibition [7] | inhibition [8] |
| --- | --- | --- | --- | --- | --- | --- | --- | --- | --- | --- | --- |
| CCCNC(=O)C1CCN(S(=O)(=O)c2ccc3nc4c(c(C(=O)O)c3c2)CCCCC4)CC1 | 637 | 1.3% (inactive) | -1.8% (inactive) | 119% | -26.6% (inactive) | 118% | -0.531 (inactive) | 2e-05 (inactive) | 0.00704 (inactive) | 8.11% (inactive) | 12.8% (inactive) |
| COc1ccc(OC)c(-n2nnnc2SCC(=O)NCc2ccc3c(c2)OCO3)c1 | 324 | -12.5% (inactive) | -18.9% (inactive) | 101% | -26.8% (inactive) | 109% | -0.604 (inactive) | -1.7e-05 (inactive) | 0.00401 (inactive) | 18% (inactive) | -14.2% (inactive) |
| COc1ccc2[nH]c(=O)c(CN(CCO)S(=O)(=O)c3ccc4c(c3)OCCO4)cc2c1 | 539 | -7.5% (inactive) | 7.9% (inactive) | 105% | 24.9% (inactive) | 98.9% | -0.555 (inactive) | -5.3e-05 (inactive) | 0.00253 (inactive) | 9.42% (inactive) | 11.8% (inactive) |
| CCn1cc(C(=O)NCCCOC)c(=O)c2cc(S(=O)(=O)N(C)C)ccc21 | 693 | -5% (inactive) | 6% (inactive) | 82.6% | -42.6% (inactive) | 112% | -0.418 (inactive) | 3.3e-05 (inactive) | 0.00533 (inactive) | 4.09% (inactive) | 31.3% (inactive) |
| COc1ccc(OC)c(S(=O)(=O)Nc2ccc(O)c3ccccc23)c1 | 382 | -10.1% (inactive) | -0.8% (inactive) | 93% | -13.9% (inactive) | 114% | -0.416 (inactive) | -6.5e-05 (inactive) | 0.00306 (inactive) | 14.9% (inactive) | 53.2% (active) |
| Cc1ccc2c(c1)c1c3n2CC(=C2C(=O)OC(C)(C)OC2=O)NC3CCC1 (stereo not drawn) | 613 | -10.5% (inactive) | -5.4% (inactive) | 10.9% | -142% (inactive) | 139% | -0.589 (inactive) | -1.7e-05 (inactive) | 0.00226 (inactive) | 16.6% (inactive) | 1.44% (inactive) |
| CN(C)S(=O)(=O)N1CCN(c2cccc(Cl)c2)CC1 | 411 | -0.2% (inactive) | 16.9% (inactive) | 87.3% | -14.6% (inactive) | 99.2% | -0.514 (inactive) | 7.3e-06 (inactive) | 0.00363 (inactive) | 10.3% (inactive) | 20.7% (inactive) |
| CC(C)(C)c1ccc(OCC(=O)O)cc1 | 567 | 3.1% (inactive) | 11.7% (inactive) | 98% | -36% (inactive) | 96.2% | -0.599 (inactive) | -3.9e-05 (inactive) | 0.00377 (inactive) | 7.32% (inactive) | 11.4% (inactive) |
| CCOC(=O)c1cccc(NC(=O)CSc2nnc(C3CCCCC3)n2C)c1 | 291 | -10.5% (inactive) | 7.3% (inactive) | 117% | 18% (inactive) | 113% | -0.586 (inactive) | -3.6e-05 (inactive) | 0.00599 (inactive) | 12.9% (inactive) | 17.5% (inactive) |
| Fc1cccc(-c2cc3nc4c(c(N5CCN(c6cnccn6)CC5)n3n2)CCCC4)c1 | 468 | -3.1% (inactive) | -5.2% (inactive) | 101% | -80.1% (inactive) | 100% | -0.622 (inactive) | -2.7e-05 (inactive) | 0.00757 (inactive) | -15.7% (inactive) | -16.1% (inactive) |
| COc1ccc(C(c2sc3nc(C)nn3c2O)N2CCCCC2)cc1 (stereo not drawn) | 639 | -6.4% (inactive) | -33.8% (inactive) | 114% | -42.5% (inactive) | 108% | -0.603 (inactive) | -4.6e-05 (inactive) | 0.00737 (inactive) | 8.51% (inactive) | 27.4% (inactive) |
| Cc1cc(C(=O)Nc2sc3c(c2C#N)CCCCC3)cs1 | 651 | 6% (inactive) | -8.1% (inactive) | 107% | -7.5% (inactive) | 100% | -0.581 (inactive) | -1.2e-05 (inactive) | 0.00236 (inactive) | -33.9% (inactive) | -119% (inactive) |
| Cn1c(SCC(=O)Nc2ccc(F)cc2)nnc1-c1cccnc1 | 660 | -1.1% (inactive) | 5.2% (inactive) | 90.3% | -57.8% (inactive) | 110% | -0.578 (inactive) | -4.7e-05 (inactive) | 0.00652 (inactive) | -0.187% (inactive) | 21.7% (inactive) |
| CCn1c(SCC(=O)N2CCN(c3ccc(Cl)cc3)CC2)nc2ccccc2c1=O | 324 | 8.1% (inactive) | 19.7% (inactive) | 83.7% | -184% (inactive) | 102% | -0.545 (inactive) | 4e-05 (inactive) | 0.00578 (inactive) | -8.17% (inactive) | -12.7% (inactive) |
| CCNc1ccc2c(Cl)cc(=O)oc2c1 | 356 | -2.5% (inactive) | 25.1% (inactive) | 72.6% | -6.6% (inactive) | 98.3% | -0.255 (inactive) | -3e-05 (inactive) | 0.00496 (inactive) | 4.11% (inactive) | -1.88% (inactive) |
| CCOC(=O)c1ccc(NS(=O)C23CC4CC(CC(C4)C2)C3)cc1 (stereo not drawn) | 406 | -1.1% (inactive) | -7.1% (inactive) | 111% | -53.8% (inactive) | 134% | -0.458 (inactive) | -9e-06 (inactive) | 0.00476 (inactive) | -1.97% (inactive) | 6.33% (inactive) |
| Cc1sc2ncnc(SCC(=O)N3CCCC3)c2c1C | 369 | 3.5% (inactive) | -6.6% (inactive) | 112% | -32.3% (inactive) | 108% | -0.433 (inactive) | -0.000107 (inactive) | 0.00701 (inactive) | 8.17% (inactive) | 6.41% (inactive) |
| CCn1c(SCC(=O)Nc2cc(C)on2)nc2sc3c(c2c1=O)CCCC3 | 470 | -16.6% (inactive) | 4% (inactive) | 118% | -26.9% (inactive) | 110% | -0.4 (inactive) | 1.4e-06 (inactive) | 0.00722 (inactive) | -5.69% (inactive) | 98.9% (active) |
| CCc1cccc(NC(=O)Cn2cc3c(n2)CCCC3)c1 | 759 | -2.8% (inactive) | 7.5% (inactive) | 101% | -27.9% (inactive) | 113% | -0.506 (inactive) | -2.1e-05 (inactive) | 0.0103 (active) | 13.7% (inactive) | 26.6% (inactive) |
| COc1ccc(S(=O)(=O)NCC(c2cccnc2)N2CCN(C)CC2)cc1C (stereo not drawn) | 600 | -1.8% (inactive) | -1.7% (inactive) | 84.8% | 2% (inactive) | 105% | -0.586 (inactive) | -1.6e-05 (inactive) | 0.00609 (inactive) | 4.66% (inactive) | 29.1% (inactive) |
| Cc1onc(-c2ccccc2)c1C(=O)N1CCOCC1 | 619 | -3.5% (inactive) | -7.5% (inactive) | 113% | -39.2% (inactive) | 106% | -0.327 (inactive) | 7.5e-06 (inactive) | 0.00368 (inactive) | 12.5% (inactive) | 20.9% (inactive) |
| CC1(C(=O)NC2CCCCC2)CCC(=O)N1Cc1cccs1 (stereo not drawn) | 803 | -0.6% (inactive) | 1.4% (inactive) | 104% | -78.3% (inactive) | 130% | -0.594 (inactive) | -2.7e-05 (inactive) | 0.00547 (inactive) | -11.7% (inactive) | 12.6% (inactive) |
| O=C1c2ccccc2C(Nc2ccc3c(c2)OCO3)N1Cc1ccc2c(c1)OCO2 (stereo not drawn) | 529 | -8.5% (inactive) | -8.3% (inactive) | 63.8% | -0.3% (inactive) | 107% | -0.398 (inactive) | -2.6e-05 (inactive) | 0.00394 (inactive) | -3.95% (inactive) | 27.2% (inactive) |
| COCCNC(=O)CCCCCN1C(=O)CCC1=O | 221 | -7.7% (inactive) | -8.5% (inactive) | 85.3% | 25.1% (inactive) | 71.9% | -0.595 (inactive) | -5.1e-05 (inactive) | 0.00625 (inactive) | 11.6% (inactive) | 24.9% (inactive) |
| CN(C)c1cccc(C(=O)OCC(=O)NCc2ccco2)c1 | 806 | -12.9% (inactive) | 5.8% (inactive) | 85.3% | 9.6% (inactive) | 97.5% | -0.603 (inactive) | 3e-05 (inactive) | 0.0074 (inactive) | 10.8% (inactive) | 5.69% (inactive) |
| O=C(C1=C(O)C(=O)N(Cc2ccccc2)C1c1ccncc1)c1ccco1 (stereo not drawn) | 382 | 8.3% (inactive) | -3.4% (inactive) | 116% | -216% (inactive) | 143% | -0.192 (inactive) | 2.5e-06 (inactive) | 0.0062 (inactive) | -5.31% (inactive) | 2.12% (inactive) |
| COc1ccc(-n2c(Cc3cccn3C)nnc2SCC(=O)Nc2cccc(Cl)c2)cc1 | 583 | 36.1% (active) | 22.4% (inactive) | 85.2% | 1.8% (inactive) | 116% | -0.609 (inactive) | 1.6e-05 (inactive) | 0.00706 (inactive) | -2.83% (inactive) | 19.5% (inactive) |
| COc1cccc(-c2csc3nc[nH]c(=O)c23)c1 | 517 | 4.9% (inactive) | -18.2% (inactive) | 98.7% | -72.4% (inactive) | 97.9% | -0.426 (inactive) | -3.4e-05 (inactive) | 0.0038 (inactive) | 8.62% (inactive) | 2.24% (inactive) |
